# EBV LMP1 NFkB: Epstein-Barr LMP1 NF-kappaB reporter inhibition; LMP1-induced NF-kappaB luciferase reporter cells, luminescence; AID 504558; inhibition, % at 12.5 µM; 350,000 tested, 0.69% active; in the data active means inhibition above about 41%; inconclusive means no clear call, values can overlap the other calls
# CF NFkB inh: blocks PAF-induced NF-kB reporter in cystic fibrosis cells. KKLEB NF-kB-GFP reporter, GFP fluorescence overnight. inhibition, % at 5 µM. 360,000 tested, 0.86% active. AID 588850;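 active means at least 50% inhibition at 5 µM, scaled per plate between neutral and stimulator controls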;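 further: PAF is a Pseudomonas aeruginosa culture filtrate used as stimulus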
# Peg3 prom inh: Peg3 promoter activity inhibition; inhibition, % at 20 µM; 360,000 tested, 1.7% active; AID 588405; HeLa PEG-Prom luciferase reporter, luminescence, overnight;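 active means inhibition of at least 50% at 20 µM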
# KKLEB cytotox: CF airway cell cytotoxicity counter-screen; activity change (cytotoxicity), % at 5 µM; 360,000 tested, 0.36% active; KKLEB CF airway cells viability, ATPlite luminescence, overnight; stronger effect = lower value; cells stimulated with P. aeruginosa culture filtrate; AID 602141;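 active means corrected activity change at or below -50% at 5 µM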
# HIF-2a inh: inhibitors of HIF-2a | 786-0 RCC cells HIF-2a reporter, luciferase luminescence, overnight | inhibition, % at 18.8 µM | 360,000 tested, 0.72% active;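 active means inhibition of the luminescence signal of 40% or more relative to plate controls, in a single-dose primary screen at 18.75 µM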
# Shn3 inh set2: inhibitors of Schnurri-3 3'UTR reporter in osteoblasts; Clone20 osteoblast Shn3 3'UTR firefly luciferase, 24 h; inhibition, % at 12.5 µM; 360,000 tested, 0.52% active;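 active means mean inhibition of at least 75% with every replicate also reaching 75%; inconclusive means mean inhibition at least 75% but some replicate below; inactive means mean inhibition below 75%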
# CF NFkB conf: CF NF-kB inhibition confirmation, single concentration; AID 602472; KKLEB CF airway cells, PAF-induced NF-kB-GFP fluorescence, overnight; inhibition, % at 5 µM; 1,300 tested, 64% active; shares compounds with CF NFkB inh; in the data active means inhibition above about 40%;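 further: stimulus PAF is a Pseudomonas aeruginosa filtrate and not platelet activating factor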
# Mdm2 MdmX conf: confirmation of inhibitors of human Mdm2/MdmX interaction, set 2 | inhibition, % at 8 µM | SaOS-2 split-luciferase Mdm2/MdmX complementation, luminescence | 740 tested, 99% active | shares compounds with HIF-2a inh;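 active means mean inhibition of the luminescence signal across two replicates at or above 26 percent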
# Target sequence (O15151 whole entry, looked up): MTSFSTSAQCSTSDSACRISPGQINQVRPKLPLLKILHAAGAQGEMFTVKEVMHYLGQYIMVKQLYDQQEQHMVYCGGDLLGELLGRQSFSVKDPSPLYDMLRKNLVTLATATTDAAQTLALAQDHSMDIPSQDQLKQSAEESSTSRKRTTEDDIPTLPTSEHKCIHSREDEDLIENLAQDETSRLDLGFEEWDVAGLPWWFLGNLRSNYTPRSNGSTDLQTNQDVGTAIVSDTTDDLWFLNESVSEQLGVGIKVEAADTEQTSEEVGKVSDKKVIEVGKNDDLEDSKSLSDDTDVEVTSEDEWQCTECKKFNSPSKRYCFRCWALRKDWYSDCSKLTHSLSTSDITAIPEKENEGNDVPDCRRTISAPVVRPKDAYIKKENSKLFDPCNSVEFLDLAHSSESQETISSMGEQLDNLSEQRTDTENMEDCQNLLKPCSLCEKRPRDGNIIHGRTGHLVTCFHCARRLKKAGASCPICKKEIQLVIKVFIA
# Target sequence (Q00987 whole entry, looked up): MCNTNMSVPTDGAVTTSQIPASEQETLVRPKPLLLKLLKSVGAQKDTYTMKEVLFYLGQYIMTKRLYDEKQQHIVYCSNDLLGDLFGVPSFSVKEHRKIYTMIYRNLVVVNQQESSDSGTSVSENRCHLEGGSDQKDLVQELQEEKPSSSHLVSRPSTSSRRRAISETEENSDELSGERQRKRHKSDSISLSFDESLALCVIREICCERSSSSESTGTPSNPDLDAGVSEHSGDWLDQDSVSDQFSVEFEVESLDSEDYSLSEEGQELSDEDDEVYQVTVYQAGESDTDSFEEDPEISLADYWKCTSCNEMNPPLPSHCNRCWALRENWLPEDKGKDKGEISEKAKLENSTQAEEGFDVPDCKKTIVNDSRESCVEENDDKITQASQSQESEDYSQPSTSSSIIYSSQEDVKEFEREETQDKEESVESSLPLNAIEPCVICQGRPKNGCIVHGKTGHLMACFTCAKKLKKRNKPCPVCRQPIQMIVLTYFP
# HIF-2a inh conf: HIF-2a inhibition, single concentration confirmation; AID 651580; 786-0 RCC cells, HIF-2a luciferase reporter luminescence, overnight; 1,800 tested, 56% active; inhibition, % at 18.8 µM; shares compounds with HIF-2a inh;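 active means mean inhibition across four replicates of at least 40 percent at the single tested concentration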
# HIF-1a counter: counter-screen for HIF-2a inhibitors: HIF-1a inhibition in MiaPaCa-2 cells; inhibition, % at 18.8 µM; shares compounds with HIF-2a inh; 1,800 tested, 72% active; MiaPaCa-2 HIF-1a luciferase reporter, desferoxamine, overnight;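 active means mean inhibition of the reporter signal across four replicates at the single tested dose of 50% or more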
# A number is an active result; – = inactive; ? = inconclusive; · = not tested or not shown; ! = not active in a repeat. Most compounds without a hit are left out; they make up all but 2.9% or so of the library.
SMILES,EBV LMP1 NFkB,CF NFkB inh,Peg3 prom inh,KKLEB cytotox,HIF-2a inh,Shn3 inh set2,CF NFkB conf,others
Cc1noc2ncnc(Sc3ccccc3Cl)c12,–,53.2,115.1,–,67.3,–,–,HIF-2a inh conf=–;HIF-1a counter=–
CCOC(=O)N1CCN(C(=O)c2cn(CC)c3ccc(S(=O)(=O)N(C)C4CCCCC4)cc3c2=O)CC1,–,–,–,–,–,–,·,
CCOC(=O)CS(=O)(=O)c1nc(-c2ccccc2)cc(C(F)(F)F)n1,?,78.7,105.2,–,89.3,97.4,59.5,HIF-2a inh conf=81.6;HIF-1a counter=65.0
Oc1ccccc1N1CCN(c2ncnc3scc(-c4ccc(F)cc4)c23)CC1,–,–,–,–,–,–,·,
Cc1ccc(NC(=O)COC(=O)C2CCC2)cc1S(=O)(=O)N1CCCCC1,–,–,–,–,–,–,·,
Nc1ncnc(N2CCc3ccccc32)c1[N+](=O)[O-],64.9,83.4,–,–,–,–,98.3,Mdm2 MdmX conf=92.7
CC(=O)Nc1nonc1-c1nc2ccccc2n1CC1CC1,–,60,–,–,–,–,45,
O=C(Cn1cc(/C=C\[N+](=O)[O-])c2ccccc21)Nc1ccccc1,–,53.5,91.5,–,95.8,94.5,–,HIF-2a inh conf=–;HIF-1a counter=106.3
C[C@@H]1CCCCO[C@H](CN(C)Cc2ccc(Cl)c(Cl)c2)[C@H](C)CN([C@@H](C)CO)C(=O)c2cc(NC(=O)Nc3ccc(F)cc3)ccc2O1,–,–,–,–,–,–,·,
O=C(O)c1cc([N+](=O)[O-])c(Sc2nc3ccccc3[nH]2)c([N+](=O)[O-])c1,–,–,–,–,–,–,·,
COc1ccc2[nH]c(=O)c(NC(N)=S)nc2c1,–,–,–,–,–,–,·,
CCCCN(CCCNC(=O)c1ccc2c(c1)NC(=O)CN2C)c1ccccc1,–,64.6,66.1,–,44.5,–,–,HIF-2a inh conf=49.2;HIF-1a counter=93.5
O=C1C2C(c3ccccc3)CC=CC2[C@H](c2ccc3ccccc3c2)N1Cc1ccccc1 (stereo partly specified),–,55,–,–,–,–,43,
COc1cc(N/C=C(\C(C)=O)c2ccccc2)cc(OC)c1,–,–,–,–,–,–,·,
Cc1cccc(NS(=O)(=O)c2ccc(-c3cnc(C4CC4)o3)cc2)c1C,–,51.8,–,–,41.7,–,87.0,HIF-2a inh conf=–;HIF-1a counter=66.9
CC(CCn1cccn1)NC(=O)CCc1nnc(C2CCCCC2)o1 (stereo unspecified),–,–,–,–,–,–,·,
CCOC(=O)c1cnc(Nc2nc3ccccc3o2)nc1CN1CCN(C)CC1,–,–,–,–,–,–,·,
CC1CCN(C(=O)C2CCN(c3ncnc4c3nc3n4CCCCC3)CC2)CC1,–,–,–,–,–,–,·,
C/C(N)=C(/C#N)C(=O)CSc1nnc(-c2ccccc2)n1C,–,–,–,–,–,–,·,
Cc1ccc(Sc2c(C=O)c3ccccc3n2C)cc1,–,65.4,–,–,–,–,92.7,Mdm2 MdmX conf=91.5
COc1ccc(N(CC(=O)NC2CCCC2)C(=O)CCC(=O)Nc2cc(C)on2)cc1OC,–,–,–,–,–,–,·,
CC(C)(C)C(=O)/C(=C/c1ccncc1)n1cncn1,–,75.4,100.8,–,93.0,97.8,82.6,Mdm2 MdmX conf=102.5;HIF-2a inh conf=62.3;HIF-1a counter=105.6
O=S(=O)(c1cccc2cnccc12)N1CCCNCC1,–,50,–,–,–,–,58,
CC1(C)O[C@@H]2C[C@H]3[C@@H]4C[C@H](F)C5=CC(=O)CC[C@]5(C)[C@H]4[C@@H](O)C[C@]3(C)[C@]2(C(=O)CO)O1,–,73.8,–,–,–,–,–,
Cc1ccc(/C=[N+](\[O-])c2ccc(N(C)C)cc2)c2nsnc12,–,68,–,–,–,?,–,
SMILES,EBV LMP1 NFkB,CF NFkB inh,Peg3 prom inh,KKLEB cytotox,HIF-2a inh,Shn3 inh set2,CF NFkB conf,others
CCCCNC(=S)N(C)/N=C/c1c(C)[nH]c2ccccc12,–,–,–,–,–,–,·,
C=CCOc1c(OC)cc(/C=N/Nc2cccc(C(=O)O)c2)c(Br)c1Br,–,62,–,–,–,–,67,
O=Nc1ccc(NO)c2ccccc12,–,85,–,–,–,–,54,
Cc1nc(N2CCN(C(=O)c3cnccn3)CC2)c2c3c(sc2n1)CC(C(C)(C)C)CC3 (stereo unspecified),–,–,–,–,–,–,·,
O=C(c1cccc(NS(=O)(=O)c2ccc(F)c(F)c2)c1)N1CCN(C(c2ccccc2)c2ccccc2)CC1,–,50,–,–,–,–,–,
C=C1C(=O)O[C@@H]2[C@H]1CC[C@H](C)[C@]1(O)CCC(=O)[C@@]21C,–,54.0,–,–,–,–,78.1,
Cc1c(Cl)cccc1NC(=O)COC(=O)c1c2c(nc3ccccc13)CCN(Cc1ccccc1)C2,–,62,60,–,–,–,76,
CS(=O)(=O)Nc1cccc(-c2ccc3nncn3c2)c1,·,–,–,–,–,–,·,
CCOc1nc(NC(=O)NS(=O)(=O)Oc2cccc(Cl)c2)nc(-c2ccccc2)n1,–,–,–,–,–,–,·,
c1ccc(CNc2ncnc3ccccc23)cc1,–,50!,–,–,–,–,41,
COc1ccc(Cl)cc1C(=O)OCC(=O)Nc1cccnc1Cl,–,–,–,–,–,–,·,
O=[N+]([O-])c1cccc(NC(=S)Nc2nc(-c3ccccc3Cl)cs2)c1,–,50,–,–,–,–,67,
Cn1nnnc1Sc1ncnc2scc(-c3ccc[nH]3)c12,–,83.0,–,–,72.2,–,64.3,HIF-2a inh conf=40.9;HIF-1a counter=99.6
COc1ccc2[nH]c(C(=O)NCCCN3CCCC3=O)c(C)c2c1,–,–,–,–,–,–,·,
COc1ccc(-c2cc(C(F)(F)F)nc(S(C)(=O)=O)n2)cc1,–,73.6,100.4,–,89.2,94.7,57.7,Mdm2 MdmX conf=102.5;HIF-2a inh conf=–;HIF-1a counter=103.0
COC(=O)c1ccc2nc(NC(=O)C(C)C)sc2c1,–,–,–,–,–,–,·,
Cc1cc(C)cc(NS(=O)(=O)c2ccc(-c3cnc(C4CC4)o3)cc2)c1,–,64.0,–,–,39.5,–,81.5,HIF-2a inh conf=–;HIF-1a counter=60.4
COc1ccc(OC)c2c1sc(=NC(=O)C1CC1)n2C,–,–,–,–,–,–,·,
Fc1ccc(NC(=S)N2CCCc3ccccc32)cc1,–,–,–,–,–,–,·,
Cc1ccc2nc(C(F)(F)F)c(C#N)c(N)c2c1,–,83,101,–,–,–,100,
COc1ccccc1/C=C/C(=O)NCc1cccnc1,–,–,–,–,–,–,·,
COc1ccccc1-c1nnc(SCC(=O)NC2CC2)n1C,–,–,–,–,–,–,·,

# Screening results deposited in PubChem BioAssay by several laboratories.
